# Measurements taken from PubChem BioAssay AID1053126 (Broad Institute, 2014).
# Entries with a potency or affinity are not part of this list. Unmarked numbers belong to inactive results.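 Rule for the calls: active = cell killing with a fitted half-effect concentration at or below twice the top valid dose; inconclusive = flat curve with 30 to 70 percent drop, or poor fit; inactive = the rest.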
# Test: HEK293T cell cytotoxicity, dose response, cytotoxicity control, ATP luminescence, cherry-pick, set 6 (AID 1053126);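 note: 0% = neutral control wells and -100% = mitoxantrone 10 µM positive control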
# Conditions: HEK293T viability, CellTiter-Glo ATP luminescence, 72 h; series mostly up to 26 µM; activity change, negative = cytotoxicity: at the top concentration
row,SMILES,"activity change, negative = cytotoxicity [%]"
1,CC1CC(C)CN(CCCNC(=O)CCC(=O)N2CC(C)Oc3ccccc32)C1 (stereo unspecified),9.39
2,CN1CCc2c(sc(NC(=O)C3CCCCC3)c2C(N)=O)C1,-9.23
3,COC(=O)C1=CN(Cc2ccc(OC)c(OC)c2)C=C(C(=O)OC)C1c1cccc(F)c1,-13.2
4,CC(C)CCN1C(=O)c2cccc3c(N)ccc(c23)C1=O,-10.8
5,CCOC1=NN(c2ncc(C(F)(F)F)cc2Cl)C(=O)C1,15.9
6,O=[N+]([O-])c1cccc(-c2n[nH]c(=S)n2-c2ccc(Br)cc2)c1,12.7
7,COc1ccc(C(=O)Oc2cc(N)n(S(=O)(=O)c3ccccc3)n2)cc1,8.42
8,Cc1cccn2c(=O)c3cc(C(=O)NCCN4CCOCC4)c(=N)n(CCc4ccccc4)c3nc12,-20.7
9,Cc1cccn2c(=O)c(/C=C(\C#N)C(N)=O)c(Oc3ccccc3)nc12,-7.72
10,O=C(Cc1csc(-c2ccccc2)n1)NCc1ccccc1F,9.15
11,N=c1c(C(=O)NCC2CCCO2)cc2c(=O)n3ccccc3nc2n1Cc1ccc(Cl)cc1 (stereo unspecified),1.9
12,O=C(O)c1cccc(Nc2nc(-c3cc4ccccc4oc3=O)cs2)c1,-14.3
13,Cc1cccn2c(=O)c3cc(C(=O)NCC4CCCO4)c(=N)n(CC4CCCO4)c3nc12 (stereo unspecified),1.69
14,N=c1oc2cc(O)ccc2cc1C(=O)Nc1nc2ccccc2s1,-12.6
15,CCOC(=O)C(NC(=O)c1ccccc1)(OCC1(CC)COC1)C(F)(F)F (stereo unspecified),-8.47
16,COc1ccc(S(=O)(=O)Cc2ccc(C(=O)N3CCN(Cc4ccccc4)CC3)o2)cc1,43.5
17,CC(C)CCn1c(CN2CC(C)OC(C)C2)nc2c1c(=O)n(C)c(=O)n2C (stereo unspecified),2.88
18,CC(=O)OC[C@@H]1CN(Cc2ccccc2)C[C@H](n2cnc3c(N(C)C(C)C)ncnc32)O1,-10.5
19,[O-]/[N+](=C/c1ccccc1)c1ccccc1,-8.31
20,Cc1c(O)ccc2cc(S(=O)(=O)c3ccccc3)c(=O)oc12,-10.9
21,CCOc1ccc2nc(NCCCNC(=O)c3cc(OC)c(OC)c(OC)c3)c(C#N)cc2c1,-13.6
